Screens as filed in PubChem BioAssay.
LmPK inhibitor – qHTS Assay for Inhibitors of Leishmania Mexicana Pyruvate Kinase (LmPK). Potency, µM (top dose mostly 57.5 µM), for inactives: at the highest dose activity change, negative = inhibition, most hits filed as inhibitors. purified LmPK, Kinase-Glo ATP luminescence, 1 h. 290,000 compounds, 0.37% hits. Q27686; also: potency is read from the fitted curve at half-maximal effect; % is scaled to controls: 0 for no effect and ±100 for the full control effect
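ATP generated from ADP (0.1 mM) and PEP (0.5 mM) by 0.1 nM LmPK over 1 h at room temperature (pH 7.2 imidazole buffer) was detected by coupled luciferase luminescence. Values were normalized to uninhibited and no-enzyme wells.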
FBPA Giardia inh – qHTS Assay for Inhibitors of Fructose-1,6-bisphosphate Aldolase from Giardia Lamblia; purified Giardia FBPA; Potency, µM (highest dose often 59.6 µM), for inactives: at the highest dose activity, negative = inhibition, most hits filed as inhibitors; 290,000 compounds, 0.71% hits; also: potency is read from the fitted curve at half-maximal effect; % is scaled to controls: 0 for no effect and ±100 for the full control effect; nearly all actives have a fitted effect of over 55% in size
Target sequence (A8B2U2 whole entry, looked up): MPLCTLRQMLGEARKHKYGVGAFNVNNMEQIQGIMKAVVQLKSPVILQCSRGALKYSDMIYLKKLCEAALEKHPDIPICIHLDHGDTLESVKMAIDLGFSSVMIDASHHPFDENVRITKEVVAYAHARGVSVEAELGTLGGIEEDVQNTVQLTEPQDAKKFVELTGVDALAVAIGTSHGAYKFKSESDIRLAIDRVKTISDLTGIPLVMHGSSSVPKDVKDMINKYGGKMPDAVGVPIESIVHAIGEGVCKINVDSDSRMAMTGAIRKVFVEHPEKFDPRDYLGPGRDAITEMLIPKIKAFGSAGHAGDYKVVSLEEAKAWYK
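40 nM FBPA preincubated 10 min at RT with compound (up to 57.5 uM final), then substrate plus GAPDH/TPI/NAD/arsenate coupling and diaphorase/resazurin added. Fluorescence read after 20 min at RT, 525/598 nm.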
RE007 growth inh – qHTS Assay for Inhibitors of the HIV-1 protein Vpr; S. pombe RE007 Vpr strain, BacTiter-Glo ATP luminescence, 24 h; Potency, µM (top dose mostly 92.2 µM), without a hit: at the highest dose activity change, negative = less growth, hits mostly inhibitors; 360,000 compounds, 0.21% hits; active = well fitted falling curve with a large enough effect; inconclusive = small, poorly fitted or top-dose-only effect; inactive = no such curve, though single readings can be large or run the other way; also: potency is read from the fitted curve at half-maximal effect; % is scaled to controls: 0 for no effect and ±100 for the full control effect; nearly all actives have a fitted effect of over 50% in size
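Fission yeast strain RE007, carrying one chromosomally integrated HIV-1 vpr copy, was seeded at OD 0.01 in PMG+AL medium with 23 nL pinned compound. After 24 h at 30 °C and 99% humidity, viability was read by BacTiter-Glo luminescence.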
Shiga inhibitor – A qHTS for Small Molecule Inhibitors of Shiga Toxin; Vero cells, Shiga toxin protein synthesis inhibition reporter; inhibition, % at 38.7 µM; 290,000 compounds, 9.2% hits; AID 2315, 2010; in the data active = inhibition mostly above about 28%, no sharp cut-off; inactive = mostly below about 43%; also: 0% is about no effect
Cycloheximide cs – Cycloheximide Counterscreen for Small Molecule Inhibitors of Shiga Toxin; cell reporter, cycloheximide protein synthesis inhibition counterscreen; 300,000 compounds, 12% hits; max response, %; in the data active = max response mostly above about 13%, no sharp cut-off; inactive = mostly below about 14%; also: read at 38.3 µM for the half of the compounds with a filed dose; 0% is about no effect
Tb PYK inh – qHTS of Trypanosoma Brucei Inhibitors. pyruvate kinase (Trypanosoma brucei), Q57TT1. TbPYK enzyme, Kinase-Glo Plus ATP luminescence, 45 min. Potency, µM (doses to about 76.8 µM), for inactives: at the top dose activity, negative = inhibition, hits mostly inhibitors. 410,000 compounds, 0.12% hits. AID 624173, 2012; also: potency is read from the fitted curve at half-maximal effect; % is scaled to controls: 0 for no effect and ±100 for the full control effect; nearly all actives have a fitted effect of over 50% in size
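Readout: single end-point luminescence (Kinase-Glo Plus, 10 min). Reaction conditions were TbPYK/substrate plus 130 uM ADP, 45 min at RT, pH 7.2 TEA buffer. No-enzyme wells served as controls, and data were normalized before concentration-response fitting.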
* marks the source's active call; other numbers are inactive results; i = inactive; ? = inconclusive; nt = no result shown; + = active, no number; [ ] = dose if it differs, or a comment. Only a selection was taken, and hits are over-represented in it overall. Unless noted, calls follow the shape of the dose curve; as a rule, active = well fitted curve in the direction sought with a large enough effect; inconclusive = small, poorly fitted or top-dose-only effect, or another doubt; inactive = no such curve, though single readings can be large; an effect the other way counts as inactive or inconclusive.

SMILES | LmPK inhibitor | FBPA Giardia inh | RE007 growth inh | Shiga inhibitor | Cycloheximide cs | Tb PYK inh
O=C(NC(=S)Nc1ccc(N2CCOCC2)cc1)c1ccc2c(c1)OCCO2 | 3% | -2% | -14% | 61* | 42* | -21%
c1ccc(-c2nnsc2-c2nc3ccccc3[nH]2)cc1 | -1% | -2% | 2% | 43* | 23* | -19%
CSCC[C@H](NC(=O)CN)C(=O)N[C@@H](CC(=O)O)C(=O)N[C@@H](CO)C(=O)N[C@@H](CC(C)C)C(=O)N[C@@H](C)C(=O)N[C@@H](Cc1ccccc1)C(=O)N[C@@H](CO)C(=O)NCC(=O)NCC(=O)N[C@@H](CC(C)C)C(N)=O | nt | 5% | nt | -4 | 6 | nt
Cc1cc(C)nc(SCC(=O)Nc2nc(-c3ccccc3)c(-c3ccccc3)o2)n1 | 1% | 21% | 17% | -1 | -1 | 0%
O=C(COc1ccc(/C=N/NC(=O)c2cc3ccccc3o2)cc1Br)Nc1ccccc1 | -1% | -5% | 4% | 112* | 53* | 1%
Oc1c(Br)cc(Br)cc1CNc1cccc2cccnc12 | 0% | ? | ? | -13 | -6 | -7%
O=C(COC(=O)Cc1ccccc1)Nc1ccc(Cl)cn1 | -3% | -1% | 14% | 7 | -1 | 5%
O=C(N=C1SCC(=O)N1c1ccccc1Cl)c1ccco1 | -2% | -19% | -7% | 104* | 30* | -2%
Cc1ccc(-c2nc3cc(NC(=O)c4cc5ccccc5o4)ccc3o2)cc1Cl | nt | nt | nt | nt | nt | 2%
Clc1ccc(N=NN2CCOCC2)cc1 | -4% | 6% | 11% | 71* | 42* | -2%
CNC(=S)N/N=C(\C)c1ccc2c(c1)OCCO2 | -1% | -27% | 3% | 36 | 19* | -3%
CCOc1ccc(CCNC(=O)c2ccc(-c3nc(CSc4ccccc4)c(C)o3)cc2)cc1 | nt | nt | nt | nt | nt | 0%
O=C1c2ccccc2-c2cc3ccccc3cc21 | nt | nt | -9% | nt | nt | -6%
Cc1c(C)c2c(cc(C)c3c(-c4ccc(Br)cc4)coc32)oc1=O | nt | nt | nt | nt | nt | -3%
CCc1ccccc1N(CC)C(=O)Cn1nc(Cc2ccncc2)c2ccccc2c1=O | nt | nt | nt | nt | nt | -2%
CC(=O)Nc1ccc(-c2cn3c(n2)SCC3)cc1 | 6% | -11% | 2% | 28 | 32* | 9%
COCCCn1c(SCC(=O)Nc2ccc(F)cc2)nc2c(sc3ccccc32)c1=O | nt | nt | nt | nt | nt | 2%
CCOc1ccc(NC(=NCc2ccc3c(c2)OCO3)SC2CC(=O)N(c3ccc(OCC)cc3)C2=O)cc1 (stereo not drawn) | -7% | 2% | 2% | + | 63* | 1%
C[N+](C)(C)CCCl | nt | 0% | nt | -6 | -11 | nt
COc1ccc2nc(N3CCC(C)CC3)c(C#N)cc2c1 | 6% | -9% | -11% | 92* | 44* | 0%
COc1ccc(-n2nc(N)c(C(N)=O)n2)cc1 | -5% | 2% | -10% | 39 | 33* | -18%
CCCNC(=O)COC(=O)c1cc(-c2ccc(OC)cc2)nc2ccccc12 | 5% | 2% | -29% | 14 | 13* | -14%
COC(=O)c1ccc(COC(=O)CNC(=O)c2ccc(-c3ccccc3)cc2)cc1 | -1% | 3% | -10% | 46* | 68* | -2%
CSc1nc2c(c(=O)n1-c1ccc(C)cc1)SCC2 | 9% | -11% | 12% | 49 | 8.6* | 6%
Cc1nn(-c2ccccc2)c(Cl)c1/C=N/NC(=O)c1[nH]ncc1Br | -11% | nt | -8% | 45* | 29* | -10%
SMILES | LmPK inhibitor | FBPA Giardia inh | RE007 growth inh | Shiga inhibitor | Cycloheximide cs | Tb PYK inh
CCc1ccc(NC(=O)CC2C(=O)N(c3ccc(Cl)cc3)C(=O)N2Cc2ccco2)cc1 (stereo not drawn) | nt | nt | nt | nt | nt | -1%
C=C(N(C)C)[C@]1(C)C[C@H]1[C@H](NC(=O)CNC(=O)OCc1ccccc1)c1ccccc1 | nt | 9% | nt | nt | nt | nt
c1cncc(CNc2cccc(-c3nc4ccccc4[nH]3)c2)c1 | -11% | -6% | 14% | + | 54* | 2%
CCOc1ccc2nc(NC(=O)c3ccc(OCC4CCCO4)cc3)sc2c1 (stereo not drawn) | -2% | -5% | -13% | 36* | 35* | -2%
Cc1nc2cnc(N3CCOCC3)nc2n(Cc2cccs2)c1=O | nt | 4% | nt | nt | nt | 4%
CCN(C(=O)c1ccc2c(Cl)c3c(nc2c1)CCC3)c1cccc(C)c1 | 0% | -5% | nt | 16 | 22* | nt
CCCS(=O)(=O)N1CCC(Cc2ccc(OC)cc2)(C(=O)OCC)CC1 | -5% | 1% | 10% | 19 | 20* | -9%
COc1ccc(C(=O)CSc2nnc(-c3cc(C)cc(C)c3)o2)cc1 | 0% | 4% | 9% | 3 | -4 | 10%
CCOc1ccc2nc(NC(=O)CSc3nnc(-c4ccncc4)n3CC3CCCO3)sc2c1 (stereo not drawn) | 0% | 5% | 1% | 84 | 27 | 0%
O=C(Nc1ccc(Cl)c(S(=O)(=O)Nc2ccccc2Cl)c1)c1cccs1 | 4% | 4% | -6% | -7 | -4 | 1%
C[C@H]1/C=C\CC(=O)NCc2cccc(c2)CNC(=O)N[C@H]1c1ccccc1 | nt | 2% | nt | nt | nt | nt
O=C1Cc2cc(S(=O)(=O)N3CCCCC3)cc3c2N1CCC3 | nt | nt | nt | nt | nt | -4%
Cc1cccc(OCC(=O)Nc2ccc3c(c2)nc(CCNC(=O)c2ccco2)n3C)c1 | nt | nt | nt | nt | nt | -1%
Cc1ccc(/C=N/Nc2nc3ccccc3s2)o1 | -13% | 1% | -5% | 75* | 43* | -4%
Cc1ccc(C(=O)N/N=C\c2c(C)nn(-c3ccccc3)c2Cl)cn1 | ? | 1% | -22% | 15 | 15 | -8%
COC(=O)[C@@]1(Cc2ccc(F)cc2)[C@H]2c3cc(C(=O)N4CCCC4)n(Cc4cccc5ccccc45)c3C[C@H]2CN1C(=O)c1ccccc1 | nt | -5% | nt | nt | nt | nt
O=C(Nc1ccnn1C1CCN(C(=O)CCc2ccc(F)cc2)CC1)C1CCOC1 (stereo not drawn) | -12% | 5% | -2% | 15 | 20* | -7%
CCCCN(C(=O)CNC(=O)c1cccs1)C(C(=O)NC1CCCC1)c1ccncc1 (stereo not drawn) | -7% | ? | -1% | 46 | 28* | -8%
CCOC(=O)c1c(NC(=O)c2cc(C)oc2C)sc(C(=O)Nc2ccc(Cl)cc2)c1C | 1% | 1% | 3% | 40 | 24* | 0%
COc1cc(NC(=O)N2CCN(c3cc(-c4noc(C)n4)ccc3C)CC2)cc(OC)c1OC | nt | nt | nt | nt | nt | -6%
Cc1ccsc1/C=N/NC(=O)c1ccc([N+](=O)[O-])cc1 | 3% | 1% | 12% | -3 | 24* | 1%
COc1ccc(OC)c(-c2nnc3n2N=C(c2ccccc2OC)CS3)c1 | nt | -4% | nt | -14 | 16 | nt
CC(=O)Nc1cc2nn(-c3ccccc3)nc2cc1C | -6% | -3% | -23% | 83* | 59* | -2%
O=C(c1cnn2c(C(F)F)cc(C3CC3)nc12)N1CCCC1 | 0% | 0% | 10% | -11 | -3 | -8%
COC(=O)c1cc2oc(C)cc2n1Cc1ccc(Cl)cc1 | nt | nt | nt | nt | nt | -7%
